The test system of assay [1] is Vero E6 infected with SARS-CoV-2. Description: morphology score (similarity to uninfected cells); higher = more like uninfected cells. Particulars: 24 h.
Assay [2] has the same test system. Description: SARS-CoV-2 infection rate relative to infected DMSO; higher = more infection, active = 60 or less. Particulars: 24 h.

We go through 25 molecules from the supplement of paper PMC13380429.

The structures appear in SMILES notation. Structures can show the parent of a compound that is named as a salt.

`Nc1cc(C(F)(F)F)c(-c2cc(N3CCOCC3)nc(N3CCOCC3)n2)cn1` [buparlisib] (10 µM) came in with a morphology score in assay [1] of -0.0939. The SARS-CoV-2 infection rate in assay [2] is 103% (inactive).
On to `CCCc1nc(C(C)(C)O)c(C(=O)OCc2oc(=O)oc2C)n1Cc1ccc(-c2ccccc2-c2nnn[nH]2)cc1` [olmesartan-medoxomil] (10 µM), for which the morphology score in assay [1] was -0.0296. Also, the SARS-CoV-2 infection rate in assay [2] is 116% (inactive).
For the molecule `Cc1cc(-c2cc(O)ccc2Cl)cc2nnc(Nc3ccc(OCCN4CCCC4)cc3)nc12` (0.833333 µM), the morphology score in assay [1] was -0.04. Moreover, the SARS-CoV-2 infection rate in assay [2] was 103% (inactive).
The matching figures for `O=C(c1ccc(C(=O)N2CCC(N3CCCC3)CC2)c(Nc2ccccc2)c1)N1CCC(N2CCCC2)CC1` (10 µM): -0.0106 and 114% (inactive).
On the same counts, the results for `CC(C)N(CCC(C(N)=O)(c1ccccc1)c1ccccn1)C(C)C` (stereo not given) [disopyramide] (10 µM) are 0.157 and 104% (inactive).
On the same counts, the results for `Cc1nc2c(O)cccc2c(=O)[nH]1` (10 µM) are -0.0261 and 114% (inactive).
For the molecule `Nc1nc2[nH]cnc2c(=S)[nH]1` [thioguanine] (0.833333 µM), the morphology score in assay [1] came to 0.218. For the same molecule, in assay [2], the SARS-CoV-2 infection rate is 98.5% (inactive).
`O=C(Cn1c(=O)sc2ccc(Cl)cc21)N1CCN(CCO)CC1` [tiaramide] (10 µM): the morphology score in assay [1] worked out at 0.00737. Further, the SARS-CoV-2 infection rate in assay [2] was 104% (inactive).
In assay [1], `Cc1n[nH]c(C)c1Cc1sc2c(c1C(=O)N1C[C@H](O)CO1)c(=O)n(C)c(=O)n2CC(C)C` (10 µM) gave a morphology score of 0.0657. Further, the SARS-CoV-2 infection rate in assay [2] was 106% (inactive).
In assay [1], `CC1=C(CCC(=O)O)c2cc3[nH]c(cc4nc(cc5[nH]c(cc1n2)c(C)c5C(C)O)C(C)=C4C(C)O)c(C)c3CCC(=O)O` (stereo not given) [hematoporphyrin] (10 µM) had a morphology score of -0.184. Further, in assay [2], the SARS-CoV-2 infection rate is 116% (inactive).
For the molecule `COc1cc2c(NC3CCN(C(C)C)CC3)nc(N3CCC(F)(F)CC3)nc2cc1OCCCN1CCCC1` (10 µM), the morphology score in assay [1] was 0.243. In addition, the SARS-CoV-2 infection rate in assay [2] was 25.5% (active).
`Cc1sc2c(c1C)C(c1ccc(Cl)cc1)=N[C@@H](CC(=O)Nc1ccc(OCCOCCOCCOCCNc3cccc4c3C(=O)N(C3CCC(=O)NC3=O)C4=O)cc1)c1nnc(C)n1-2` (stereo not given in full) (10 µM) had a morphology score in assay [1] of -0.0682. Also, in assay [2], the SARS-CoV-2 infection rate was 100% (inactive).
In turn, `CCN(CC)CCN[C@@H](C(=O)OCCC(C)C)c1ccccc1` [camylofine-chlorhydrate] (10 µM) registered a morphology score in assay [1] of 0.18. In addition, in assay [2], the SARS-CoV-2 infection rate is 98% (inactive).
On the same counts, the results for `COc1ccc2c(c1OC)C(=O)O[C@@H]2[C@H]1c2c(cc3c(c2OC)OCO3)CCN1C` [noscapine] (10 µM) are -0.105 and 104% (inactive).
Molecule `CCCCCN(C)CCC(O)(P(=O)(O)O)P(=O)(O)O` [ibandronate] (10 µM) showed a morphology score in assay [1] of -0.0259. Moreover, the SARS-CoV-2 infection rate in assay [2] was 111% (inactive).
In turn, `CN(C)CC/C=C1/c2ccccc2COc2ccc(CC(=O)O)cc21` [Olopatadine hydrochloride (Opatanol)] (10 µM) yielded a morphology score in assay [1] of 0.105. Besides, the SARS-CoV-2 infection rate in assay [2] is 111% (inactive).
Turning to `COc1ccc(-n2nc(CCC(=O)N(C)O)cc2-c2ccc(Cl)cc2)cc1` [tepoxalin] (0.833333 µM), the morphology score in assay [1] turned out to be 0.0433. Besides, the SARS-CoV-2 infection rate in assay [2] is 104% (inactive).
On the same counts, the results for `CC1=C(/C=C/C(C)=C/C=C/C(C)=C/C(=O)Nc2ccc(O)cc2)C(C)(C)CCC1` [fenretinide] (10 µM) are -0.442 and 116% (inactive).
Turning to `CN(C)[C@@H]1C(O)=C(C(N)=O)C(=O)[C@@]2(O)C(O)=C3C(=O)c4c(O)ccc(Cl)c4[C@@](C)(O)[C@H]3C[C@@H]12` (10 µM), the morphology score in assay [1] is 0.129. In assay [2], the SARS-CoV-2 infection rate is 102% (inactive).
The matching figures for `O=[N+]([O-])/N=C1\NCCN1Cc1ccc(Cl)nc1` [imidacloprid] (10 µM): 0.114 and 98.5% (inactive).
`C=C(C)[C@H]1CN[C@H](C(=O)O)[C@H]1CC(=O)O` [kainic-acid] (10 µM): in assay [1], the morphology score came to 0.338. In addition, the SARS-CoV-2 infection rate in assay [2] was 79% (inactive).
The matching figures for `Cc1cc(F)c(Nc2ncnc3cc(OCc4ccccc4)ccc23)cc1O` (10 µM): 0.0561 and 99% (inactive).
Molecule `CCCc1c2oc(C(=O)O)cc(=O)c2cc2c(=O)cc(C(=O)O)n(CC)c12` [nedocromil] (10 µM) gave a morphology score in assay [1] of -0.0269. Also, the SARS-CoV-2 infection rate in assay [2] was 110% (inactive).
On the same counts, the results for `CO[C@H]1/C=C/O[C@@]2(C)Oc3c(C)c(O)c4c(O)c(c(/C=N/N=C/N5CCCCC5)c(O)c4c3C2=O)NC(=O)/C(C)=C\C=C\[C@H](C)[C@H](O)[C@@H](C)[C@@H](O)[C@@H](C)[C@H](OC(C)=O)[C@@H]1C` (10 µM) are 0.053 and 108% (inactive).
The matching figures for `CC(C)=CCC[C@](C)(O[C@@H]1O[C@H](CO)[C@@H](O)[C@H](O)[C@H]1O)[C@H]1CC[C@]2(C)[C@@H]1[C@H](O)C[C@@H]1[C@@]3(C)CC[C@H](O)C(C)(C)[C@@H]3CC[C@]12C` [ginsenoside-C-K] (10 µM): 0.0257 and 118% (inactive).
